Bioassay records (PubChem)
Bead autofluor – compound fluorescence in toxin protease inhibitor counterscreen; 3.1% of 360,000 active; fluorescence intensity (no concentration beside the values); compound autofluorescence counterscreen, microsphere flow cytometry; active compounds read high; in the data active = fluorescence intensity above about 16000; inconclusive = no clear call, values can overlap the other calls
Anthrax LF prot – blocks Bacillus anthracis lethal factor protease. inhibition, % at 10 µM. multiplex microsphere protease cleavage assay, LF. P15917. 0.12% of 360,000 active; also: plate controls were buffer without enzyme for full effect and enzyme alone for no effect
Target sequence (P15917 whole entry, looked up): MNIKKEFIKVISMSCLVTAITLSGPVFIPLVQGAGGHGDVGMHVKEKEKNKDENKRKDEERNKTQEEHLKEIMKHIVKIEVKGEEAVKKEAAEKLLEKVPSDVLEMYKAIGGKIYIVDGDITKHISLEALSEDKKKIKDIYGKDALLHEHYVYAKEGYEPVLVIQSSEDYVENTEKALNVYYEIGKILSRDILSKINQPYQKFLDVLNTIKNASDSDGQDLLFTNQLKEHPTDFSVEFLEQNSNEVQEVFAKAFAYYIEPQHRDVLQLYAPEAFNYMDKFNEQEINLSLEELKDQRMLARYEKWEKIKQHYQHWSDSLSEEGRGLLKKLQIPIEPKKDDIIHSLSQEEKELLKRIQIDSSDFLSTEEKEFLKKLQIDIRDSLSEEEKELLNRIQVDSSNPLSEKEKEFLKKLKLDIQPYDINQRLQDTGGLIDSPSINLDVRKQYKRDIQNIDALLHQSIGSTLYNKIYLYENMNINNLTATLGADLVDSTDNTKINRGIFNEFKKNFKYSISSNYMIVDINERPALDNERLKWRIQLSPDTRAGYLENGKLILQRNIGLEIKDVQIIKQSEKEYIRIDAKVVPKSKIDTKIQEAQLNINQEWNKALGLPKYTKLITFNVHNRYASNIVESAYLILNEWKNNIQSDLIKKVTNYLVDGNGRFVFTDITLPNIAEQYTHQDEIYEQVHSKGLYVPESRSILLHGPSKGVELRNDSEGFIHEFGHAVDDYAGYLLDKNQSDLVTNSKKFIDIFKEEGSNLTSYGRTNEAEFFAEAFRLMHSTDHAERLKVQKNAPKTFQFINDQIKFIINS
BoNT-F LC inh – BoNT F light chain protease inhibition; Multiplex microsphere protease cleavage assay, flow cytometry; 0.22% of 360,000 active; inhibition, % at 10 µM; in the data active = inhibition above about 35%, passing the limit was not always enough; inconclusive = no clear call, values can overlap the other calls; also: plate controls were buffer without enzyme for full effect and enzyme alone for no effect
BoNT A protease – inhibitors of Botulinum neurotoxin A light chain protease | 0.17% of 360,000 active | multiplex microsphere protease substrate cleavage, flow cytometry | AID 588499 | inhibition, % at 10 µM; also: plate controls were buffer without enzyme for full effect and enzyme alone for no effect
* marks the source's active call; other numbers are inactive results; ? = inconclusive. Most compounds without a hit are left out; they make up all but 3.5% or so of the library. Rule as the data show it, unless noted: active = inhibition above about 30%; inconclusive = no clear call, values can overlap the other calls; inactive = below that.

SMILES	Bead autofluor	Anthrax LF prot	BoNT-F LC inh	BoNT A protease
CCOc1ccc(C(=O)c2ccc(OCC)c(N)c2)cc1N	16397*	-3.5	-1.8	0.4
CCOP(=O)(OCC)c1nc(-c2cccc3ccccc23)oc1NCc1ccccc1	17554*	-5.1	-9.3	-5.1
Cc1ccc(C2/C(=C(\O)c3ccc4c(c3)OCCO4)C(=O)C(=O)N2Cc2cccnc2)cc1 (stereo not given)	6364	-1.2	-5.7	-0.5
CCc1nc(SCC(=O)NNC(=O)C2CCCCC2)c2ccccc2n1	21748*	-1.5	-8.3	?
CCOC(=O)CSc1nnc(CNC(=O)c2ccc(OC)cc2OC)n1-c1ccc(OC)cc1	21152*	1.1	-0.1	-1.3
CN(C)C1(CNC(=O)C2CCN(S(=O)(=O)c3ccccc3C(F)(F)F)CC2)CCCCC1	5585	2.6	-9.8	0.4
COc1ccccc1CC(=O)NNC(=O)c1ccco1	5953	-2.3	2.1	-1.5
C/C(=N\Nc1nncc2ccccc12)c1cccc(OC(F)F)c1	5537	-1.1	-1.7	-2.3
c1ccc(SCc2nc3ccccc3[nH]2)cc1	24904*	0.9	-9.9	-6.9
O=C(/C=C/c1ccco1)NC(=S)Nc1ccccc1N1CCOCC1	23214*	1.0	0.1	0.4
CCc1cc(/C(Cc2ccccn2)=N\O)c(O)cc1O	18010*	-1.6	-13.5	?
CCSc1nnc(NC(=O)CSc2nnc(Cc3cccn3C)n2CCc2ccccc2)s1	20173*	-4.1	2.4	?
COCCNC(=O)c1cc2cc(Br)cc(OC)c2oc1=O	21622*	0.9	-4.4	?
COc1ccccc1C(=O)Nc1ccc(S(=O)(=O)N2CCCCC2)cc1	3783	1.9	14.3	-0.3
NC(=NCc1ccc2c(c1)OCO2)NC(=O)c1ccccc1	4326	-7.7	45.3*	6.2
c1cc2c(cc1C1=Nn3c(nnc3C3CCCCC3)SC1)OCO2	9925	0.8	2.7	-0.9
O=C(NC1CCCc2ccccc21)C1CCN(S(=O)(=O)N2CCCCCC2)CC1 (stereo not given)	21253*	3.4	5.5	3.2
C=CCn1c(CNC(=O)c2cccs2)nnc1SCC(=O)c1ccc(Br)cc1	23917*	-0.1	-1.4	-1.0
COc1ncnc2c1oc1nc(CC(C)C)c3c(c12)CC(C)(C)OC3	23399*	-5.0	-2.1	-0.2
O=C(NCc1ccco1)c1cc2c(s1)CCCCC2	18946*	-19.1	12.6	10.5
COc1ccccc1-c1cc(C(=O)Nc2ccccc2SC)no1	8096	1.5	-4.5	0.4
O=C(Nc1cccc(C(F)(F)F)c1)c1cccn(Cc2ccc3c(c2)OC(F)(F)O3)c1=O	20449*	-0.4	-2.0	-1.5
CCCCCC(=O)Nc1ccc(C(=O)COC(=O)CN2C(=O)NC3(CCCC3)C2=O)cc1	6451	-2.1	-8.0	-0.3
CCc1ccc(NC(=O)Cn2cnc3c(=O)n(C)c(=O)n(C)c32)cc1	4216	2.7	3.9	0.6
Cc1ccc(S(=O)(=O)N2[C@@H](c3ccc(F)cc3)C(C(=O)O)=CC[C@H]2c2cccs2)cc1	3605	-9.9	-0.6	-0.2
SMILES	Bead autofluor	Anthrax LF prot	BoNT-F LC inh	BoNT A protease
Cc1ccccc1CCN(C(=O)c1csnn1)C(C(=O)NC1CCCC1)c1ccco1 (stereo not given)	3727	5.3	3.8	-0.5
S=C(Nc1ccccc1Cl)N1CCN(Cc2ccccc2)CC1	2557	-0.3	-3.6	-0.6
CCOC(=O)C(Oc1ccc2c(-c3ccc(OC)cc3)cc(=O)oc2c1C)c1ccccc1 (stereo not given)	22308*	-1.5	-4.1	?
C=CCNC(=O)c1ccccc1NC(=O)C1CC(=O)N(C(C)C)C1 (stereo not given)	4029	-1.2	?	-3.7
CCOC(=O)N1CCN(C(=O)CN(Cc2ccccc2)S(C)(=O)=O)CC1	11333	0.8	-5.3	-0.8
Cc1ccc(Oc2cc(-n3nc(C)cc3C)ncn2)cc1	22017*	-1.9	-0.9	?
CC(=O)Nc1ccccc1OC(=O)N(C)C	15505	0.7	3.5	2.4
CNc1c([N+](=O)[O-])cnn1-c1ccccc1F	4313	3.3	-2.6	-0.8
NC(=O)C1CCN(C(=O)C2c3ccccc3C(=O)N3CCc4ccccc4C23)CC1 (stereo not given)	11386	-1.1	-3.0	0.1
COc1cc(C(=O)NCC(=O)OCc2ccccc2Cl)cc(OC)c1OC	4527	6.8	-4.8	-0.2
CCCCSC1=NN1c1nc(N)nc(C)c1CC	22245*	-2.4	6.8	2.9
CCOC(=O)Nc1cc(C(=O)OC)ccc1C	?	?	14.5	5.8
CC(C#N)Sc1ncnc2sc(-c3ccccc3)cc12 (stereo not given)	3979	13.7	7.0	-2.9
FC(F)(F)c1cnc(Sc2nnc(-c3cccs3)n2CC2CCCO2)c(Cl)c1 (stereo not given)	20185*	-0.5	0.8	1.4
Cc1nc2ccccn2c1C(=O)N/N=C/c1cc(C)n(-c2ccc(Br)cc2)c1C	23974*	-6.0	-7.8	-4.0
O=C(Nc1cccc(OC(F)(F)F)c1)[C@@H]1O[C@H](CO)[C@H](O)[C@H](O)[C@H]1O	3347	3.5	0.7	0.2
Cc1cc(C(=O)NCc2ccco2)no1	22251*	-0.7	4.4	2.9
CCN1C(=O)[C@@H]2[C@@H](c3ccc(SC4CCCCC4)c(OC)c3)N3CCC[C@@]3(C(=O)OC)[C@@H]2C1=O	4728	-3.1	-4.9	-0.3
CC(C)n1cc(/C=C2/NC(=O)N(c3cccc(Cl)c3)C2=O)c2ccccc21	9444	-2.5	-6.8	-1.2
Cc1cc(NC(=O)CN2CCN(S(=O)(=O)c3ccc(Cl)cc3)CC2)no1	19724*	-0.3	-1.1	-0.2
Cc1ccc(-n2nc3c(c2NC(=O)c2cccs2)CS(=O)(=O)C3)c(C)c1	5951	-1.7	3.0	0.5
CC1CCC(NC(=O)CCC(=O)N2CC(C)Oc3ccccc32)CC1 (stereo not given)	5645	6.3	-9.3	-0.9
CC(C)CN1C(=O)NC(NC(=O)c2cccs2)(C(F)(F)F)C1=O (stereo not given)	21985*	0.6	0.0	?
C=CCCC(=O)N1CCCC(C(=O)c2cccc(OC)c2)C1 (stereo not given)	3995	-7.7	?	2.2
CC(C)(C)c1ccc(CC(=O)N2CCC2(C)C(=O)NCc2cccc3ccccc23)cc1 (stereo not given)	2815	1.1	-6.0	0.2
SMILES	Bead autofluor	Anthrax LF prot	BoNT-F LC inh	BoNT A protease
O=[N+]([O-])c1ccccc1N(S(=O)(=O)c1ccccc1)S(=O)(=O)c1ccccc1	3854	-5.5	-1.9	-0.1
O=C(CSC1=NCCS1)Nc1ccc(S(=O)(=O)N2CCCCCC2)cc1	23340*	-1.4	1.4	0.9
CCCCNC(=O)CCCCn1c(=S)[nH]c2c([nH]c3ccc(OC)cc32)c1=O	4172	7.1	2.6	-0.3
COc1cc(/C=C/C(=O)O)cc2c1OCCO2	4580	-8.8	-2.4	-1.0
COc1ccc(CCn2c(O)c(C=NCc3ccc4c(c3)OCO4)c(=O)[nH]c2=O)cc1OC	9798	11.6	0.2	-0.8
O=C(CSc1nnc2ccccn12)NNC(=O)c1ccccc1F	2868	0.2	2.4	0.4
FC(F)(F)c1cc(C(F)(F)F)c2ccc(N3CCN(c4ccc(Cl)cc4)CC3)nc2n1	21584*	-1.9	3.8	3.1
Cc1nn(Cc2ccc(F)cc2)c(C)c1NC(=O)c1cnn2c1NC(c1cccs1)CC2C(F)(F)F (stereo not given)	22509*	-1.2	2.3	2.5
COc1ccc(C2C3=C(CC(C)(C)CC3=O)Oc3ncn(CC(C)C)c(=N)c32)cc1 (stereo not given)	3290	-0.5	-0.6	-0.8
